From PubChem BioAssay (NCI)
Values joined by “and” are separate entries in the source; they are usually repeats but may differ in a detail not shown here. Equal entries are not always repeated. The panel holds about 83,000 compounds, 20% with a hit somewhere; the sample as a whole holds those more often.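 The test compound was applied at a single concentration to cells in 96-well plates for 48 hours, and percent growth was recorded.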 Active and inactive are the calls of the source. The calls were made as follows: active = growth percent below 10; inactive = the rest.

These compounds were tested on MCF7 breast (assay: NCI-60 one-dose screen, 48 h (100 = growth as untreated, 0 = no growth, -100 = all killed)). Settings: 10 µM unless noted.

For CCCCCCCCCc1cc(=O)c2c(O)cc(O)cc2o1, which growth is on record?
The growth was -86.1% [100 µM] (active) and -45.1% [100 µM] (active).

Which growth does the source give for CC(O)c1cc2c(s1)C(=O)c1ccsc1C2=O (centres undefined) here?
Its growth is -56.8% [100 µM] (active) and -91.5% [100 µM] (active).

CC(C)(C)O/N=C/c1cc(NC(=S)c2ccsc2)ccc1Cl was tested. Which growth did it give?
Its growth is -74.5% [100 µM] (active) and -71.7% [100 µM] (active).

How did the growth turn out when Cc1ccc(NC(=S)C#N)c(C)c1 was run?
The growth was 48.6% [100 µM] (inactive) and -77.7% [100 µM] (active).
